Experimental findings from the supplement of paper PMC4840960 are described below.

Where a name gives a salt, the structure may show the parent alone.

The test relates to E18 rat cortical neuron-glia co-culture. Nature of the test: myelination (MBP fiber length per Olig2+ nucleus), % of 1 µM DAPT response (DMSO = 0) (% of DAPT); higher = more myelination, active = 50 or more. To be noted: 1 µM; treatment time: 8 days (DIV5-DIV13). The gist of the method:
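Library compounds at 1 or 5 µM in myelination medium were applied from DIV5 to DIV13 to papain-dissociated E18 rat cortical co-cultures seeded at 20,000 cells/well on poly-d-lysine/laminin 96-well plates. Fixed cells (4 % paraformaldehyde) were immunostained for MBP and Olig2 with DAPI, and four 10X fields were analysed in each duplicate well. Continuous straight MBP fiber length per Olig2+ nucleus was set to 0 for 0.1 % DMSO and to 100 for a 1 µM positive control.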
For the compound `COc1cc(C)c(/C=C/C(C)=C/C=C/C(C)=C/C(=O)O)c(C)c1C` [Acitretin], the myelination was 0.3 (inactive). For the compound `COc1cc2c(cc1OC)C(=O)C(CC1CCN(Cc3ccccc3)CC1)C2` (centres undefined) [Donepezil], the myelination is -20.8 (inactive). For `CCC1=C(C)CN(C(=O)NCCc2ccc(S(=O)(=O)NC(=O)N[C@H]3CC[C@H](C)CC3)cc2)C1=O` [Glimepiride], the myelination is -3.14 (inactive).

Take `CN(C)CCC=C1c2ccccc2COc2ccccc21` [Doxepin]: the myelination was -6.24 (inactive). Regarding `N=C(N)NC(=O)c1nc(Cl)c(N)nc1N` [Amiloride], the myelination was -12.4 (inactive). For the compound `CC(=O)NS(=O)(=O)c1ccc(N)cc1` [Sulfacetamide], the myelination was -10.6 (inactive).

Consider `Cn1nnc2c(C(N)=O)ncn2c1=O` [Temozolomide], for which the myelination was -29.3 (inactive). For the compound `O=C(O)/C=C/c1ccc(Cn2ccnc2)cc1` [Ozagrel], the myelination is -6.75 (inactive). Turning to `CC(COc1ccccc1)N(CCCl)Cc1ccccc1` (centres undefined) [Phenoxybenzamine], the myelination was -14.4 (inactive). As for `CCn1cc(C(=O)O)c(=O)c2ccc(C)nc21` [Nalidixic Acid], the myelination was -2.25 (inactive). As for `COC(=O)C1=C(C)NC(C)=C(C(=O)OC2CCCN(Cc3ccccc3)C2)C1c1cccc([N+](=O)[O-])c1` (centres undefined) [Benidipine], the myelination was -35.3 (inactive). For `CN(C)CCc1c[nH]c2ccc(C[C@H]3COC(=O)N3)cc12` [Zolmitriptan], the myelination is -9.2 (inactive).

On to `O=c1c(O[C@@H]2O[C@H](CO)[C@@H](O)[C@H](O)[C@H]2O)c(-c2ccc(O)c(O)c2)oc2cc(O)cc(O)c12` [Isoquercitrin], for which the myelination is 1.55 (inactive). Consider `CO[C@@]1(NC(=O)Cc2cccs2)C(=O)N2C(C(=O)O)=C(COC(N)=O)CS[C@@H]21` [Cefoxitin], for which the myelination is -5.64 (inactive). Consider `CO[C@H]1/C=C/O[C@@]2(C)Oc3c(C)c(O)c4c(O)c(c5c(nc6cc(C)ccn65)c4c3C2=O)NC(=O)/C(C)=C\C=C\[C@H](C)[C@H](O)[C@@H](C)[C@@H](O)[C@@H](C)[C@H](OC(C)=O)[C@@H]1C` [Rifaximin], for which the myelination is -4.06 (inactive). Regarding `CN(C)CCCSc1ccccc1NC(=O)/C=C/c1ccccc1` [Cinanserin], the myelination is -5.83 (inactive).

In the case of `O=C(O[C@H]1[C@H](Oc2ccccc2COC(=O)C2(O)C=CCCC2=O)O[C@H](CO)[C@@H](O)[C@@H]1O)c1ccccc1` (some centres undefined) [Tremulacin], the myelination was -11.2 (inactive).

For the compound `C[C@H](N[C@@H](CCc1ccccc1)C(=O)O)C(=O)N1CCC[C@H]1C(=O)O` [Enalaprilat], the myelination is -2.57 (inactive). Regarding `O=C1CN2Cc3c(ccc(Cl)c3Cl)N=C2N1` [Anagrelide hydrochloride], the myelination was -1.07 (inactive). On to `CN1C(=O)CC[C@H]1c1cccnc1` [Cotinine], for which the myelination was -30.3 (inactive). `CN1CCN(C2=Nc3ccccc3Oc3ccc(Cl)cc32)CC1` [Loxapine]: the myelination was -14.9 (inactive). With `CN1CCC(=C2c3ccccc3CCc3sccc32)CC1` [Pizotyline], the myelination is -41 (inactive).

`C[n+]1ccccc1C=NO` [Pralidoxime]: the myelination is -7.49 (inactive).

For the compound `NS(=O)(=O)c1cc(C(=O)O)c(NCc2ccco2)cc1Cl` [Furosemide], the myelination was -9.91 (inactive).

Regarding `C[C@H]1C[C@H]2[C@@H]3CCC4=CC(=O)C=C[C@]4(C)[C@@]3(F)[C@@H](O)C[C@]2(C)[C@@]1(O)C(=O)CCl` [Clobetasol], the myelination is 7.06 (inactive). In the case of `CC(=O)OCC[N+](C)(C)C` [Acetylcholine], the myelination is -17.4 (inactive). For the compound `C[C@@H]1C[C@H]2[C@@H]3CCC4=CC(=O)C=C[C@]4(C)[C@@]3(F)[C@@H](O)C[C@]2(C)[C@H]1C(=O)CO` [Desoximetasone], the myelination is 7.66 (inactive).

Consider `CCN1CCCC1CNC(=O)c1cc(S(N)(=O)=O)ccc1OC` (centres undefined) [Sulpiride], for which the myelination is -10.3 (inactive). With `Clc1ccc2c(c1)C(N1CCNCC1)=Nc1ccccc1O2` [Amoxapine], the myelination is 0.685 (inactive). In the case of `CC(=O)CC(c1ccccc1)c1c(O)c2ccccc2oc1=O` (centres undefined) [Warfarin], the myelination is -6.64 (inactive).

As for `CN[C@@H]1[C@H](O)[C@H](NC)[C@H]2O[C@@]3(O)C(=O)C[C@@H](C)O[C@H]3O[C@@H]2[C@H]1O` [Spectinomycin], the myelination is -3.04 (inactive). In the case of `O=C(c1ccc(F)cc1)C1CCN(CCn2c(=S)[nH]c3ccccc3c2=O)CC1` [Altanserin] it was 0.872 (inactive); in that of `CCc1nc(N)nc(N)c1-c1ccc(Cl)cc1` [Pyrimethamine], 398 (active); in that of `CN/C(=N\CCSCc1nc[nH]c1C)NC#N` [Cimetidine], -12.1 (inactive). Take `CCCCNC(=O)NS(=O)(=O)c1ccc(C)cc1` [Tolbutamide]: the myelination is -1.85 (inactive). As to `CN1CCC[C@H]1c1cccnc1` [Nicotine], the myelination is -10.1 (inactive). In the case of `NC(=O)OCC(COC(N)=O)c1ccccc1` [Felbamate], the myelination was -15.5 (inactive). `NS(=O)(=O)c1cc2c(cc1C(F)(F)F)NCNS2(=O)=O` [Hydroflumethiazide]: the myelination is -2.17 (inactive). Turning to `Nc1nc2ccc(Cl)cc2c2nc(-c3ccco3)nn12`, the myelination was -37.8 (inactive).
